Compound activity from PubChem.
ALDH1A1 block – inhibitors of human aldehyde dehydrogenase 1A1; Purified ALDH1A1, NADH fluorescence, propionaldehyde substrate; AID 1030; Potency, µM (doses to about 75.3 µM), hits mostly inhibitors; 220,000 tested, 7.3% active; P00352
KinaseGlo FLuc – counter-screen: inhibitors of Kinase-Glo firefly luciferase; Kinase-Glo luciferase, ATP luminescence, 8 min; Q27757; Potency, µM (series often up to 38.3 µM), most hits filed as inhibitors; 200,000 tested, 0.28% active; active means well fitted inhibition curve with a large enough effect; inconclusive means small, poorly fitted or top-dose-only effect; further: nearly all actives have a fitted effect of over 60% in size
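Inhibition of Kinase-Glo luciferase light generation was assessed at 10 uM ATP in pH 7.2 imidazole buffer, with luminescence measured after eight minutes at ambient temperature.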
LMNA splice mod – modulators of lamin A splicing. 200,000 tested, 0.01% active. Potency, µM (series often up to 46.1 µM), hits mostly inhibitors. HeLa LMNA splicing GFP/RFP minigene ratio, 48 h; active means well fitted inhibition curve with a large enough effect in the signal ratio, with a control signal flat, not every such curve was filed as active; inconclusive means small, poorly fitted or top-dose-only effect, or effect the other way, or a change in a side signal; the % refers to the signal ratio
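S3 HeLa stable clones carrying a lamin A-EGFP splicing minigene plus DsRed2 were seeded at 600 cells/well in Opti-MEM with 2% FBS, pin-dosed and incubated 48 h at 37°C. Acumen cytometry (488 nm) gave the GFP/RFP total-intensity ratio.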
PNC inhibitor – blocks assembly of the perinucleolar compartment. PC3M PTB-GFP, PNC prevalence imaging, 16 h; hits give low values. activity change (PNC), negative = inhibition, % at 10 µM. 140,000 tested, 3.1% active. AID 2417;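 active means readout at or below -70, meaning at least 70% loss of cells showing the perinucleolar compartment, a nuclear body marking cancer cells; inconclusive means readout between -30 and a set limit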
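Read-out is percentage of cells bearing a perinucleolar compartment, from automated 20x imaging of fixed, Hoechst-stained PC3M PTB-GFP cells. Cells were seeded 4 h, then exposed 16 h to compound (23 nl of library stock) in duplicate plates.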
HPGD block – blocks human HPGD enzyme activity. purified HPGD, NADH fluorescence kinetic, PGE2 substrate. Potency, µM, hits mostly inhibitors. 150,000 tested, 4.3% active. AID 894
Target sequence (P15428 whole entry, looked up): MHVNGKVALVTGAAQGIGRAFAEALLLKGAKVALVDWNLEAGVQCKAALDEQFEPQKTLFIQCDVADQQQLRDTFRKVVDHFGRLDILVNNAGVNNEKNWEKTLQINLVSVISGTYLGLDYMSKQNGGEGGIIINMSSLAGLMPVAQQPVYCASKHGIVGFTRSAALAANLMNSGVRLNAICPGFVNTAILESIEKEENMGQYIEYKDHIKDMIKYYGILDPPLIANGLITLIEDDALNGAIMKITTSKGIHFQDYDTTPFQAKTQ
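20 nM HPGD preincubated 15 min at room temperature with compound in 50 mM Tris-HCl pH 8, 0.01% Tween 20. Started with 1 mM NAD+ and 30 uM prostaglandin E2; NADH fluorescence (360/450 nm) read 5 times over 30-s intervals, last minus first.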
Each line names hits and unclear results; the compound was inactive in the other large screens. A selection: hits, their analogues and other compounds. The true share with any hit is near 10%. Unless noted, the call rests on the fitted dose curve; in most records, active means well fitted inhibition curve with a large enough effect (not every such curve was filed as active); inconclusive means small, poorly fitted or top-dose-only effect, or another doubt; inactive means no such curve, though single readings can be large or run the other way.

CCNC(=S)NS(=O)(=O)c1ccc(C)cc1	ALDH1A1 block inconclusive, PNC inhibitor -85 (no result: KinaseGlo FLuc, HPGD block)
CCc1ccccc1NS(=O)(=O)c1ccc2[nH]cc(C(=O)NC3CCCC3)c(=O)c2c1	ALDH1A1 block 20µM, LMNA splice mod inconclusive
COC(=O)C1=C(O)/C(=C\c2cc(C)n(-c3ccccc3F)c2C)N=C1C	ALDH1A1 block 11µM (no result: LMNA splice mod, PNC inhibitor, HPGD block)
COc1ccc(CN(C)C2c3ccccc3-c3ccccc32)cc1	PNC inhibitor -91 (no result: KinaseGlo FLuc, HPGD block)
COc1ccccc1NC(=O)/C=C\C(=O)O	LMNA splice mod inconclusive (no result: PNC inhibitor, HPGD block)
Nc1nnc(CSCc2ccccc2)s1	none
Cc1ccnc(SCC(=O)c2cccc([N+](=O)[O-])c2)n1	ALDH1A1 block 32µM
CC(=O)c1ccc(-n2nnnc2SCC(=O)N2CCc3ccccc3C2)cc1	ALDH1A1 block inconclusive, LMNA splice mod inconclusive, PNC inhibitor -82
O=C(CSc1nc2cc(Cl)ccc2c(=O)n1Cc1ccco1)Nc1ccc(S(=O)(=O)N2CCOCC2)cc1	ALDH1A1 block 7.9µM
CCCOn1c(OCC(C)C)nc2ccccc2c1=O	ALDH1A1 block 22µM
CCN(CC)c1ccc(C=Nc2cc(C)cc(C)c2)c(O)c1	ALDH1A1 block 14µM
Brc1ccc(CNCCCSc2nnnn2-c2ccccc2)cc1	none (no result: ALDH1A1 block, KinaseGlo FLuc, PNC inhibitor, HPGD block)
S=c1nn[nH]n1C12CC3CC(CC(C3)C1)C2	ALDH1A1 block 2.82µM, HPGD block inconclusive
CC1=NN(c2ccccc2)C(=O)/C1=C/C=C/c1ccc(N(C)C)cc1	KinaseGlo FLuc 13µM, LMNA splice mod inconclusive (no result: PNC inhibitor, HPGD block)
Nc1nonc1C(=O)NCCNC(=O)c1ccccc1F	none
CC1CCCCN1C(=O)CSc1nc2ccsc2c(=O)n1Cc1ccccn1 (stereo not drawn)	ALDH1A1 block 15.8µM
C=Cc1cccc(C)c1	none (no result: KinaseGlo FLuc, LMNA splice mod, PNC inhibitor)
CN1C(=O)C(O)(CC(=O)c2cccnc2)c2ccccc21 (stereo not drawn)	PNC inhibitor inconclusive
COc1ccc(CNC(=O)c2ccccc2SC)cc1	HPGD block 6.3µM
COc1ccc2c(c1)CC(C(=O)NCc1ccc(F)cc1)CO2 (stereo not drawn)	none (no result: ALDH1A1 block, KinaseGlo FLuc, PNC inhibitor, HPGD block)
Oc1cc2c(cc1O)[C@@H](c1ccccc1)CNCC2	HPGD block 20µM
CN(C)S(=O)(=O)c1ccc(C(=O)NC2CCCc3ccccc32)cc1 (stereo not drawn)	ALDH1A1 block 20µM (no result: LMNA splice mod, PNC inhibitor, HPGD block)
CCOc1ccccc1N/C=C/C(=O)C(C)(C)C	none
COc1cccc(C2C(C#N)=C(N)OC3=C2C(=O)CC(c2ccco2)C3)c1OCc1ccc(F)cc1 (stereo not drawn)	none
CC1CCc2nc3ncn(Cc4ccccc4F)c(=O)c3cc2C1 (stereo not drawn)	none (no result: ALDH1A1 block, KinaseGlo FLuc, PNC inhibitor, HPGD block)
CCc1nc(NC(C)C)c2oc3ccccc3c2n1	ALDH1A1 block inconclusive, PNC inhibitor -94
Cc1ccc(S(=O)(=O)/N=C(\CN2CCCCC2)N2CCOCC2)cc1	ALDH1A1 block 11µM
Cc1nc([N+](=O)[O-])c(Br)n1CC(=O)c1ccc(F)cc1	LMNA splice mod inconclusive (no result: PNC inhibitor, HPGD block)
N#CC(C#N)=Cc1ccc(OC(=O)c2ccccn2)cc1	ALDH1A1 block 2µM
CCOC(=O)CC1=NN(c2ccccc2)C(=O)C1	LMNA splice mod inconclusive (no result: PNC inhibitor, HPGD block)
Cc1cc(NC(=O)c2cnn3c(C(F)F)cc(C4CC4)nc23)no1	ALDH1A1 block 5µM
CCOC(=O)C(Oc1ccc(=O)n(-c2ccccc2)n1)C(C)=O (stereo not drawn)	ALDH1A1 block 18µM
CCc1nn2c(=O)cc(COC(=O)c3cccc(NC(=O)CCc4ccccc4)c3)nc2s1	none (no result: ALDH1A1 block, KinaseGlo FLuc, PNC inhibitor, HPGD block)
O=C(NNC(=S)Nc1ccc(Cl)c(Cl)c1)c1ccccn1	ALDH1A1 block 3.2µM (no result: LMNA splice mod, PNC inhibitor, HPGD block)
Cc1csc2nc(-c3cccc(NC(=O)c4c(F)cccc4F)c3)cn12	none (no result: ALDH1A1 block, KinaseGlo FLuc, PNC inhibitor, HPGD block)
COC(=O)C1Cc2ccccc2CN1C(=O)CCl (stereo not drawn)	ALDH1A1 block 0.4µM, LMNA splice mod inconclusive (no result: PNC inhibitor, HPGD block)
Cc1sc2ncnc(SCC(=O)NCC(C)C)c2c1C	HPGD block 16µM
COc1ccc(-c2nc3scc(CCNS(=O)(=O)c4c(C)noc4C)n3n2)cc1OC	none (no result: ALDH1A1 block, KinaseGlo FLuc, PNC inhibitor, HPGD block)
CCCCCNC(=O)c1c[nH]c2ccc(S(=O)(=O)N3CCC(C)CC3)cc2c1=O	none (no result: ALDH1A1 block, KinaseGlo FLuc, PNC inhibitor, HPGD block)
CC[C@@]1([N+](=O)[O-])C[C@H]2C=C[C@@H]1C2	none (no result: LMNA splice mod, PNC inhibitor)
CCOC(=O)C1=C(C)NC(=S)NC1c1ccc(OC(=O)c2ccco2)cc1 (stereo not drawn)	ALDH1A1 block 2.2µM
CCN(CC)c1ccc(C=Nc2ccc(N(C)C)cc2)c(O)c1	ALDH1A1 block inconclusive
CCOc1ccc(C2C(C#N)=C(N)SC(N)=C2C#N)c(OCC)c1	ALDH1A1 block 18µM
CCOc1cc(C(=O)Nc2ccc(C)cc2C)ccc1OCC(=O)N1CCCCC1	none
COC(=O)C(Cc1ccccc1)NC(=O)C(N)CC(=O)O (stereo not drawn)	none (no result: LMNA splice mod, PNC inhibitor)
CCOC(=O)c1c(-c2cccs2)csc1NC(=O)c1ccco1	PNC inhibitor -100, HPGD block inconclusive
